IDH1 R132H inh = human IDH1 R132H inhibition. AID 602179. 0.093% of 390,000 active. IDH1-R132H enzyme, NADPH consumption, diaphorase/resazurin fluorescence. Potency, µM (doses to about 76.6 µM), actives largely listed as inhibitors; further: nearly all actives have a fitted effect of over 65% in size
Target sequence (O75874 whole entry R132H, stated change not applied): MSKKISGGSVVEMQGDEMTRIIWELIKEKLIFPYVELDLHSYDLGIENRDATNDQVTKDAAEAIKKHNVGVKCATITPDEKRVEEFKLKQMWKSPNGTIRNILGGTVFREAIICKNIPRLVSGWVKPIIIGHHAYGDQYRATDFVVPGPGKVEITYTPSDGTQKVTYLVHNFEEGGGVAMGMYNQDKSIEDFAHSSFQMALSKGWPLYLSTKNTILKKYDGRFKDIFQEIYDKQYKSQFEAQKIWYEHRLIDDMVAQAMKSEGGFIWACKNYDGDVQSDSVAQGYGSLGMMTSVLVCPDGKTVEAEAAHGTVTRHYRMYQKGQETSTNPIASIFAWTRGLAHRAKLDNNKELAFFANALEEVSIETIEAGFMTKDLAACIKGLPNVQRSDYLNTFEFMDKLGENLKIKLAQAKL
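IDH1-R132H (0.5 ug/mL) preincubated 30 min with compound, then NADPH (0.016 mM) and alpha-KG (2 mM) added; 80 min at RT, pH 7.5. Remaining NADPH coupled via diaphorase/resazurin to fluorescence (540/590 nm); concentration-response curves normalized to no-enzyme control.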
TrxR1 inh = rat TrxR1 inhibition; O89049; recombinant rTrxR1, NADPH fluorescence consumption, selenite substrate; Potency, µM (top dose mostly 114 µM), hits mostly inhibitors; 1% of 390,000 active; further: nearly all actives have a fitted effect of over 65% in size
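Rat TrxR1 (90 nM in the dispensed reagent) was pre-reduced with 400 uM NADPH for 5 min at room temperature, then incubated with compound for 15 min. After 400 uM selenite was added, NADPH fluorescence (Ex 340/Em 450 nm) was followed for 8 min.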
Mito fusion yeast = blocks mitochondrial division or promotes mitochondrial fusion; S. cerevisiae fusion-defective mutant growth rescue, CellTiterGlo 48 h; Potency, µM (doses to about 46.1 µM), usual class: activators; 0.23% of 320,000 active; AID 485298; further: nearly all actives have a fitted effect of over 45% in size
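S. cerevisiae fusion-defective temperature-sensitive mutants (e.g. fzo1-1, mgm1-5) grown 48 h at 37C in YPEG (ethanol/glycerol non-fermentable) medium with 23 nl compound per well; growth rescue read as CellTiterGlo luminescence.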
Nrf2 inh = inhibitors of Nrf2 signaling. A549 ARE-Fluc reporter, luciferase luminescence, 18-24 h. Potency, µM (highest dose often 46 µM), actives largely listed as inhibitors. 2.1% of 360,000 active. AID 504444; further: nearly all actives have a fitted effect of over 60% in size
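Quantitative HTS in A549 cells stably bearing an antioxidant response element-firefly luciferase construct. Inhibition of Nrf2-driven transcription was scored by luminescence after 18-24 h of compound exposure at 37 °C.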
A549 tox = kills or reduces viability of A549 cells in Nrf2 counter-screen. A549 ARE-Fluc cells, CellTiter-Fluor viability, 18-24 h. Potency, µM (doses to about 46 µM), most hits filed as inhibitors. 0.16% of 390,000 active
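A549 ARE_Fluc cells in 5% FBS OPTI-MEM were exposed to compounds in concentration-response for 18-24 h at 37 deg C. Viability was read by CellTiter-Fluor fluorescence (Ex 405/Em 525) after 30 min, before the luciferase read.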
TrxR1 substrate = is turned over as a substrate by rat TrxR1; purified TrxR1 substrate turnover, NADPH consumption readout; 0.01% of 390,000 active; O89049; Potency, µM (top dose mostly 114 µM); further: nearly all actives have a fitted effect of over 50% in size
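Rat TrxR1, dispensed at 90 nM, was prereduced with 400 uM NADPH (final) for 5 min at ~22 deg C, then incubated with compound 15 min before 400 uM selenite. A first-read NADPH fluorescence drop versus no-compound background flagged substrates.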
Resorufin autofl = interferes with resorufin fluorescence in IDH1 counter-screen | shares compounds with IDH1 R132H inh | inhibition of signal, % at 51.2 µM | Resorufin detection reagent fluorescence interference, cell-free | AID 623980 | 750 tested, under 10 active
IDH1 WT = wild-type IDH1 (human) inhibition counterscreen | shares compounds with IDH1 R132H inh | WT IDH1 enzyme, NADPH diaphorase/resazurin fluorescence | Potency, µM (series often up to 115 µM), usual class: inhibitors | 9% of 750 active; further: nearly all actives have a fitted effect of over 55% in size
Target sequence (O75874 whole entry, looked up): as the sequence (O75874 whole entry R132H, stated change not applied) above, with H132R counted along it
IDH1 R132H conf = confirmation of human mutant IDH1 inhibitors; shares compounds with IDH1 R132H inh; IDH1 R132H enzyme, NADPH diaphorase/resazurin fluorescence; Potency, µM (doses to about 76.6 µM), actives largely listed as inhibitors; 83% of 750 active; further: nearly all actives have a fitted effect of over 50% in size
Numbers stand for hits; [ ] = another dose, or the depositor's remark. A selection: hits, their analogues and other compounds. The true share with any hit is near 3.1%. The call rests on the fitted dose curve; in most records, active means well fitted curve in the direction sought with a large enough effect; inconclusive means small, poorly fitted or top-dose-only effect, or another doubt; inactive means no such curve, though single readings can be large; an effect the other way counts as inactive or inconclusive.

Screening CC(C)(C)C(=O)NC1(C(F)(F)F)C(=O)Nc2c1c(=O)[nH]c(=O)n2-c1ccccc1 (stereo unspecified) returned IDH1 R132H inh inactive, TrxR1 inh inactive, Nrf2 inh inactive, A549 tox inactive and TrxR1 substrate inactive.
Screening COc1ccc(C2C(C#N)=C(SCC(=O)Nc3ccc(C)cc3)NC3=C2C(=O)CC(C)(C)C3)cc1 (stereo unspecified) returned IDH1 R132H inh 13.1µM, TrxR1 inh inactive, Mito fusion yeast inactive, Nrf2 inh inconclusive, A549 tox inconclusive, TrxR1 substrate inactive, Resorufin autofl inactive, IDH1 WT inactive and IDH1 R132H conf 7.08µM.
Screening CCC(C)Nc1nc(N)c([N+](=O)[O-])c(Nc2cc(OC)ccc2OC)n1 (stereo unspecified) returned IDH1 R132H inh inconclusive, TrxR1 inh inactive, Mito fusion yeast inactive, Nrf2 inh inconclusive, A549 tox inconclusive, TrxR1 substrate inactive, Resorufin autofl inactive, IDH1 WT inactive and IDH1 R132H conf 28.2µM.
Screening CC[C@]12c3[nH]c4cc(CCC(=O)N(C)C)ccc4c3CCN1C(=O)[C@@H](CC(=O)NC/C=C(\C)CCC=C(C)C)C[C@@H]2C(=O)N1CCN(C(=O)c2ccco2)CC1 returned IDH1 R132H inh inconclusive, TrxR1 inh inactive, Nrf2 inh inconclusive, A549 tox inconclusive, TrxR1 substrate inactive, Resorufin autofl inactive, IDH1 WT inactive and IDH1 R132H conf 32µM.
`CC(C)N(C(=O)[C@H]1CC(CC(=O)NCc2ccco2)C(=O)N2CCc3c([nH]c4ccccc34)[C@]12C)C(C)C` (stereo partly specified) gave IDH1 R132H inh inactive, TrxR1 inh inactive, Nrf2 inh inactive, A549 tox inactive and TrxR1 substrate inactive.
`O=C(C1CC1)N1CCN(c2ccnc3cc(Cl)ccc23)CC1` gave IDH1 R132H inh inactive, TrxR1 inh inactive, Mito fusion yeast inactive, Nrf2 inh inconclusive, A549 tox inactive and TrxR1 substrate inactive.
Screening Brc1ccc[n+](CCc2ccccc2)c1 returned TrxR1 inh inactive and TrxR1 substrate inactive.
For Cc1cc(C=O)cc(C)c1[N+](=O)[O-] the results were TrxR1 inh inactive and TrxR1 substrate inactive.
`O=C(Nc1nccs1)[C@@H]1CC=C[C@@H]2CCN(C3CC3)C(=O)[C@@H]21` gave TrxR1 inh inactive and TrxR1 substrate inactive.
Screening CC(=O)Oc1cc(O)c2c(c1)OC(c1ccc(OC(C)=O)c(OC(C)=O)c1)C(OC(C)=O)C2=O (stereo unspecified) returned IDH1 R132H inh 52µM, TrxR1 inh inconclusive, Mito fusion yeast inactive, Nrf2 inh inactive, A549 tox inactive, TrxR1 substrate inactive, Resorufin autofl inactive, IDH1 WT inactive and IDH1 R132H conf inconclusive.
`Cc1cc(C)nc(N/N=C/C2=C(N3CCOCC3)C(=C/c3ccccc3)/CC2)n1` gave IDH1 R132H inh 29.3µM, TrxR1 inh inactive, Mito fusion yeast inactive, Nrf2 inh inconclusive, A549 tox inactive, TrxR1 substrate inactive, Resorufin autofl inactive, IDH1 WT inactive and IDH1 R132H conf 20µM.
For O=C(O)CSc1nnc(CNc2cccc(C(F)(F)F)c2)n1Cc1ccco1 the results were IDH1 R132H inh inactive, TrxR1 inh inactive, Mito fusion yeast inactive, Nrf2 inh inactive, A549 tox inactive and TrxR1 substrate inactive.
`Cc1ccc(C)c(NC(=S)N2CCN(c3cccc(C(F)(F)F)c3)CC2)c1` gave IDH1 R132H inh inactive, TrxR1 inh inactive, Mito fusion yeast inactive, Nrf2 inh inactive, A549 tox inactive and TrxR1 substrate inactive.
Nc1c(C(=O)NCc2ccccc2)sc2nc(N3CCOCC3)c3c(c12)CCCC3 was read as IDH1 R132H inh inconclusive, TrxR1 inh inactive, Mito fusion yeast inactive, Nrf2 inh inconclusive, A549 tox inconclusive, TrxR1 substrate inactive, Resorufin autofl inactive, IDH1 WT inconclusive and IDH1 R132H conf 7.94µM.
For O=C(NC1CCCC1)C(c1ccccc1F)N(C(=O)c1csnn1)c1ccccc1 (stereo unspecified) the results were IDH1 R132H inh inconclusive, TrxR1 inh inactive, Mito fusion yeast inactive, Nrf2 inh inactive, A549 tox inactive, TrxR1 substrate inactive, Resorufin autofl inactive, IDH1 WT inactive and IDH1 R132H conf 15.8µM.
Screening CC(=O)N(C(C)=O)N1C(=O)/C(=C/c2ccc(Cl)cc2)SC1=S returned IDH1 R132H inh inconclusive, TrxR1 inh inconclusive, Mito fusion yeast inactive, Nrf2 inh inconclusive, A549 tox inactive, TrxR1 substrate inactive, Resorufin autofl inactive, IDH1 WT inactive and IDH1 R132H conf 50.1µM.
Screening COc1ccc(-c2c(C)nc(N)nc2-c2ccc(OCc3ccc(C)cc3)cc2O)cc1OC returned IDH1 R132H inh inconclusive, TrxR1 inh inactive, Mito fusion yeast inactive, Nrf2 inh inconclusive, A549 tox inactive, TrxR1 substrate inactive, Resorufin autofl inactive, IDH1 WT inactive and IDH1 R132H conf inconclusive.
COc1ccc(F)cc1S(=O)(=O)Nc1ccc2c(c1)CCCN2C(=O)c1cccs1 was read as IDH1 R132H inh inactive, TrxR1 inh inactive, A549 tox inactive and TrxR1 substrate inactive.
COc1ccccc1-c1noc(CSc2nnc(Cc3ccccc3)n2-c2ccc(C)c(C)c2)n1 was read as IDH1 R132H inh inconclusive, TrxR1 inh inactive, Nrf2 inh 23.1µM, A549 tox inconclusive, TrxR1 substrate inactive, Resorufin autofl inactive, IDH1 WT inactive and IDH1 R132H conf inconclusive.
For CCCSc1nc2c(cnn2-c2ccccc2)c(=O)[nH]1 the results were IDH1 R132H inh inactive, TrxR1 inh inactive, Mito fusion yeast inactive, Nrf2 inh inconclusive, A549 tox inactive and TrxR1 substrate inactive.
For O=C(c1cccs1)N1CCN(c2nc3ccccc3s2)CC1 the results were IDH1 R132H inh inactive, TrxR1 inh inactive, Mito fusion yeast inactive, Nrf2 inh inconclusive, A549 tox inactive and TrxR1 substrate inactive.
For CC(=O)N1CCSc2ccc(S(=O)(=O)Nc3cccc(C)c3)cc21 the results were IDH1 R132H inh inactive, TrxR1 inh inactive, Mito fusion yeast inactive, Nrf2 inh inconclusive, A549 tox inactive and TrxR1 substrate inactive.

Screening results deposited in PubChem BioAssay by National Center for Advancing Translational Sciences (NCATS).
